Source: paper PMC5540273 (PLoS ONE, 2017)

What was measured:
Conditions in all cases: concentration: 1 μM, replicates: in singlicate; n = 1
PDPK1 = system: PDPK1
PFTAIRE2 = system: PFTAIRE2
PFTK1 = system: T1, PFTK1
T1 construct: gene CDK14

PHKG1 = system: PHKG1
PHKG2 = system: PHKG2
PIK3C2B = system: PIK3C2B
PIK3C2G = system: PIK3C2G
PIK3CA = system: PIK3CA
PIK3CB = system: PIK3CB
PIK3CD = system: PIK3CD
PIK3CG = system: PIK3CG
PIK4CB = system: T2, PIK4CB
T2 construct: gene PI4KB

PIKFYVE = system: PIKFYVE
PIM1 = system: PIM1
PIM2 = system: PIM2
PIM3 = system: PIM3
PIP5K1A = system: PIP5K1A
PIP5K1C = system: PIP5K1C
PIP5K2B = system: PIP5K2B
PIP5K2C = system: T3, PIP5K2C
T3 construct: gene PIP4K2C
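Further: KINOMEscan kinase panel screen.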

| Compound | %Inh (PDPK1) | %Inh (PFTAIRE2) | %Inh (PFTK1) | %Inh (PHKG1) | %Inh (PHKG2) | %Inh (PIK3C2B) | %Inh (PIK3C2G) | %Inh (PIK3CA) | %Inh (PIK3CB) | %Inh (PIK3CD) | %Inh (PIK3CG) | %Inh (PIK4CB) | %Inh (PIKFYVE) | %Inh (PIM1) | %Inh (PIM2) | %Inh (PIM3) | %Inh (PIP5K1A) | %Inh (PIP5K1C) | %Inh (PIP5K2B) | %Inh (PIP5K2C) |
| --- | --- | --- | --- | --- | --- | --- | --- | --- | --- | --- | --- | --- | --- | --- | --- | --- | --- | --- | --- | --- |
| COC(=O)c1c(-c2ccccc2)c2cc(Br)ccc2c(=O)n1Cc1ccc(NC(=O)CCC(=O)O)cc1 | 0% | 17% | 0% | 0% | 0% | 0% | 1% | 0% | 24% | 0% | 7% | 0% | 5% | 4% | 24% | 3% | 4% | 0% | 35% | 0% |
| COc1cc(Nc2nccc(N3CCC(NC(=O)C4COc5ccccc5O4)C3)n2)cc(OC)c1OC (stereo not drawn) [GSK1379761] | 2% | 2% | 26% | 12% | 18% | 10% | 0% | 0% | 0% | 42% | 0% | 0% | 21% | 0% | 0% | 0% | 51% | 0% | 6% | 89% |
| CN1C(=O)C(Nc2cc(Cl)c(O)c(Cl)c2)=C(c2ccc(Cl)cc2)C1=O [SB-404321] | 0% | 0% | 0% | 0% | 0% | 0% | 0% | 0% | 0% | 0% | 10% | 36% | 24% | 0% | 0% | 0% | 0% | 27% | 0% | 30% |
| Cc1c(Cn2c(C)nn3c(=O)cc(N4CCO[C@H](C)C4)nc23)cccc1C(F)(F)F [GSK2373690] | 0% | 10% | 11% | 3% | 0% | 0% | 0% | 0% | 96.7% | 65% | 21% | 0% | 0% | 0% | 0% | 0% | 0% | 13% | 12% | 9% |
| COc1cc(Nc2nccc(N3CCC(NC(=O)C(C)c4ccc(Cl)cc4)C3)n2)cc(OC)c1OC (stereo not drawn) [GSK1379757] | 0% | 11% | 6% | 0% | 0% | 10% | 0% | 6% | 0% | 0% | 2% | 0% | 0% | 0% | 0% | 0% | 42% | 35% | 3% | 79% |
| COc1cccc(C2=C(Nc3cccc(C(=O)O)c3)C(=O)NC2=O)c1 [SB-390770] | 0% | 13% | 0% | 0% | 1% | 0% | 22% | 8% | 0% | 32% | 5% | 0% | 0% | 0% | 0% | 0% | 5% | 56% | 4% | 23% |
| O=C(NCCNc1ccnc(Nc2ccc(F)cc2)n1)Nc1ccc2c(c1)OCO2 [GSK1379882] | 0% | 25% | 0% | 8% | 7% | 7% | 0% | 7% | 0% | 0% | 10% | 17% | 8% | 21% | 0% | 11% | 7% | 66% | 0% | 24% |
| COC(=O)c1c(-c2ccccc2)c2cc(C)ccc2c(=O)n1Cc1ccccc1 | 0% | 0% | 2% | 0% | 15% | 0% | 0% | 0% | 0% | 0% | 0% | 0% | 0% | 2% | 0% | 0% | 13% | 20% | 5% | 1% |
| O=C(NCc1cccs1)c1cc(C(=O)c2c(Cl)cccc2Cl)c[nH]1 [GW823670] | 0% | 0% | 55% | 2% | 0% | 0% | 0% | 0% | 0% | 0% | 0% | 0% | 0% | 5% | 0% | 0% | 34% | 0% | 4% | 0% |
| Cc1ccccc1COc1cc(-n2cnc3cc(Cl)ccc32)sc1C(N)=O [GW813349] | 0% | 0% | 0% | 0% | 0% | 24% | 17% | 21% | 0% | 0% | 24% | 0% | 0% | 2% | 18% | 0% | 24% | 37% | 0% | 24% |
| O=C(Nc1n[nH]c2nc(-c3ccccc3)c(Cl)cc12)C1CC1 [SB-734909] | 0% | 0% | 6% | 0% | 7% | 35% | 10% | 12% | 13% | 17% | 45% | 2% | 0% | 0% | 3% | 1% | 8% | 38% | 13% | 14% |
| O=c1cc(N2CCOCC2)nc2n(Cc3ccc(F)c(Cl)c3)ccn12 [GSK2297099] | 0% | 62% | 14% | 0% | 0% | 31% | 0% | 11% | 96.2% | 75% | 23% | 20% | 0% | 11% | 0% | 19% | 0% | 0% | 0% | 0% |
| COc1ccc(-c2cc3c(C)nc(N)nc3n([C@H]3CC[C@H](OCCO)CC3)c2=O)cn1 | 0% | 0% | 0% | 7% | 0% | 98.1% | 98.1% | 100% | 100% | 96.6% |  | 96.1% | 11% | 0% | 44% | 0% | 0% | 1% | 2% | 9% |
| Cc1ccc(Oc2ccc(Nc3ncnc4cc[nH]c34)cc2C)cn1 | 25% | 7% | 0% | 0% | 0% | 24% | 60% | 5% | 57% | 54% | 7% | 42% | 1% | 41% | 7% | 36% | 7% | 0% | 0% | 0% |
| CCS(=O)(=O)c1ccc(OC)c(Nc2ncc(-c3ccc(F)cc3)o2)c1.Cl [GW591947] | 0% | 9% | 1% | 0% | 0% | 0% | 0% | 0% | 0% | 0% | 0% | 0% | 0% | 0% | 0% | 0% | 0% | 23% | 3% | 2% |
| Cn1c(=O)c(F)c(Nc2ccc(I)cc2F)c2c(=O)n(OC[C@H](O)CO)cnc21 | 21% | 2% | 0% | 23% | 0% | 0% | 0% | 0% | 0% | 0% | 0% | 0% | 6% | 5% | 13% | 0% | 11% | 22% | 9% | 12% |

| Compound | %Inh (PDPK1) | %Inh (PFTAIRE2) | %Inh (PFTK1) | %Inh (PHKG1) | %Inh (PHKG2) | %Inh (PIK3C2B) | %Inh (PIK3C2G) | %Inh (PIK3CA) | %Inh (PIK3CB) | %Inh (PIK3CD) | %Inh (PIK3CG) | %Inh (PIK4CB) | %Inh (PIKFYVE) | %Inh (PIM1) | %Inh (PIM2) | %Inh (PIM3) | %Inh (PIP5K1A) | %Inh (PIP5K1C) | %Inh (PIP5K2B) | %Inh (PIP5K2C) |
| --- | --- | --- | --- | --- | --- | --- | --- | --- | --- | --- | --- | --- | --- | --- | --- | --- | --- | --- | --- | --- |
| Cc1nn2c(=O)cc(N3CCOCC3)nc2n1Cc1cccc(Cl)c1Cl [GSK2342769] | 0% | 0% | 91.7% | 7% | 0% | 89% | 56% | 5% | 89% | 99.6% | 69% | 0% | 62% | 0% | 0% | 0% | 0% | 12% | 5% | 1% |
| OCCCNc1nccc(-c2c(-c3cccc(C(F)(F)F)c3)nn3cc(C(F)(F)F)ccc23)n1 [GW630813] | 0% | 1% | 18% | 0% | 5% | 0% | 0% | 0% | 0% | 0% | 0% | 0% | 0% | 9% | 0% | 0% | 30% | 66% | 2% | 38% |
| Cc1nnc(-c2ccc(C)c(-c3ccc(C(=O)O)cc3)c2)o1 [GW608005] | 4% | 11% | 0% | 2% | 0% | 0% | 3% | 0% | 0% | 6% | 0% | 0% | 0% | 18% | 0% | 0% | 0% | 6% | 0% | 0% |
| CN(C)c1cc(-c2ccc3c(N)n[nH]c3c2)nc(N)n1 [GSK2219329] |  | 0% | 11% | 0% | 0% | 0% | 0% | 0% | 0% | 0% | 0% | 0% | 0% | 14% | 0% | 0% | 0% | 19% | 0% | 0% |
| O=C1NC(=O)C(c2ccccc2)=C1Nc1cccc(O)c1 [SB-390534] | 0% | 10% | 0% | 0% | 0% | 2% | 4% | 0% | 0% | 0% | 5% | 22% | 0% | 0% | 0% | 0% | 5% | 0% | 13% | 0% |
| CCS(=O)c1ccc(-c2coc3ccc(-c4nnc(C)o4)cc23)cc1 (stereo not drawn) | 0% | 0% | 9% | 0% | 0% | 0% | 15% | 0% | 32% | 12% | 0% | 19% | 3% | 6% | 27% | 11% | 0% | 13% | 0% | 93% |
| COc1ccc(-c2coc3ccc(-c4nnc(SCc5cccc(C#N)c5)o4)cc23)cc1 | 2% | 0% | 1% | 0% | 1% | 2% | 5% | 0% | 39% | 0% | 0% | 29% | 0% | 12% | 20% | 17% | 0% | 0% | 4% | 9% |
| Cc1cccc(-c2nc(Nc3ccc4c(cnn4C)c3)c3ccccc3n2)n1 [GW876731] | 37% | 10% | 22% | 0% | 0% | 0% | 44% | 0% | 3% | 61% | 0% | 26% | 91.5% | 8% | 1% | 21% | 0% | 0% | 0% | 0% |
| Fc1cccc(CSc2nnc(-c3ccc4c(c3)CCO4)o2)c1 | 0% | 10% | 0% | 1% | 0% | 1% | 17% | 10% | 14% | 0% | 10% | 2% | 7% | 13% | 18% | 9% | 13% | 5% | 34% | 0% |
| CC(C)(C)c1ccc(C(=O)Nc2cn3cc(-c4ccccc4)ccc3n2)cc1 | 0% | 0% | 0% | 4% | 2% | 0% | 0% | 0% | 14% | 0% | 0% | 0% | 27% | 30% | 0% | 19% | 0% | 32% | 6% | 54% |
| COc1cccc(C2=C(N(C)c3ccccc3)C(=O)NC2=O)c1 [SB-334865] | 0% | 0% | 20% | 0% | 0% | 0% | 0% | 0% | 0% | 0% | 0% | 0% | 2% | 0% | 0% | 0% | 0% | 70% | 6% | 30% |
| COc1cc2ncn(-c3cc(OCCCc4ccccc4)c(C(N)=O)s3)c2cc1OC [GSK205189] | 11% | 8% | 34% | 2% | 20% | 8% | 0% | 0% | 0% | 0% | 0% | 0% | 0% | 0% | 0% | 0% | 0% | 69% | 0% | 9% |
| CCc1ccc(-c2ccc3c(c2)-c2nn(C)cc2S(=O)(=O)N3C)cc1 | 23% | 0% | 9% | 0% | 0% | 0% | 0% | 0% | 0% | 0% | 0% | 0% | 16% | 0% | 12% | 0% | 0% | 35% | 0% | 9% |
| CCC(=O)c1c(-c2ccccc2)c2cc(Cl)ccc2c(=O)n1Cc1cc(C(=O)NC2CC2)n(C)n1 | 0% | 0% | 0% | 0% | 0% | 0% | 37% | 0% | 21% | 14% | 0% | 0% | 25% | 0% | 0% | 11% | 0% | 0% | 32% | 12% |
| Nc1nc(-c2ccccc2F)c(-c2ccnc3ccccc23)s1 [GW560459] | 0% | 12% | 5% | 7% | 0% | 0% | 0% | 0% | 0% | 12% | 0% | 0% | 0% | 0% | 0% | 3% | 13% | 46% | 4% | 59% |
